Assay [1] is described as follows: NCI Yeast Anticancer Drug Screen. Data for the rad50 strain (AID 155).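 Further: 0% = growth of vehicle-only cultures of the same strain.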 As to conditions: S. cerevisiae rad50 strain growth inhibition, active compounds read high; at 50.0 µM unless noted. The method, boiled down: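 A DNA repair-deficient yeast mutant serves as the test organism; compound-induced growth inhibition is calculated against vehicle-treated cells.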
Assay [2] in a line: NCI Yeast Anticancer Drug Screen. Data for the mec2-1 strain (AID 157). Particulars: S. cerevisiae mec2-1 strain, active compounds read high; at 50.0 µM unless noted. The method, boiled down:
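Growth inhibition is read against vehicle-treated controls after compound exposure of the mec2-1 yeast strain, which is defective in DNA damage repair or cell cycle control.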

Assay [3] in a line: NCI Yeast Anticancer Drug Screen. Data for the sgs1 mgt1 strain (AID 161).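 Further: 0% = growth of cultures given vehicle only.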 As to conditions: S. cerevisiae sgs1 mgt1 strain, active compounds read high; at 50.0 µM unless noted. The method in brief: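 Compounds are added to genetically altered yeast, and growth is compared with cultures given vehicle alone to give percent inhibition.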
The nature of assay [4]: NCI Yeast Anticancer Drug Screen. Data for the cln2 rad14 strain (AID 165).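 Further: 0% = growth equal to vehicle treated cultures.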 As to conditions: S. cerevisiae cln2 rad14 strain, active compounds read high; at 50.0 µM unless noted. The method, boiled down:
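Growth inhibition, relative to vehicle-treated controls, is the read-out. The test organism is a yeast strain with defined genetic alterations, cln2 rad14.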

Assay [5] is described as follows: NCI Yeast Anticancer Drug Screen. Data for the bub3 strain (AID 167). As to conditions: S. cerevisiae bub3 mutant strain, active compounds read high; at 50.0 µM unless noted. The method in brief: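 Inhibition values come from growth of compound-treated mutant yeast normalised to vehicle-treated controls.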
Assay [6] can be described thus: NCI Yeast Anticancer Drug Screen. Data for the mlh1 rad18 strain (AID 175). Particulars: S. cerevisiae mlh1 rad18 strain growth inhibition, active compounds read high; at 50.0 µM unless noted. The method, boiled down:
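Cells of a genetically altered yeast strain, deficient in DNA damage repair, were treated with compound. Their growth was then compared with that of vehicle-treated cultures to give inhibition.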

Molecules are shown by their SMILES. “And” between values parts separate entries of the source, which are not always exact repeats. Equal values may be shown once. The panel holds about 79,000 compounds, 15% with a hit somewhere; the sample as a whole holds those more often. Values without a mark were called inactive. The source made the active and inactive calls. No stated cut-off is given here; in the data, active means growth inhibition above about 70%; inactive means the rest.

In the case of `CCCn1c(C)nc2c([N+](=O)[O-])cc(C)cc21`, the growth inhibition in assay [1] was -4.2%; in assay [2] it was -14.8%; in assay [3] it was -12.9%; in assay [4] it was -34.2%; in assay [5], 13.4%; in assay [6] it was -4.8%.

In the case of `OCCN1CCN=C1Cc1ccccc1`, the growth inhibition is 4.75% in assay [1]; 11.9% in assay [2]; 8.05% in assay [3]; 14.2% in assay [4]; -2.1% in assay [5]; 29.4% in assay [6].

Turning to `CC1=NN(c2ccc(S(=O)(=O)O)cc2)C(=O)C1N=Nc1ccc(-c2ccc(N=Nc3ccc(O)c(C(=O)O)c3)c(C)c2)cc1C` (stereo not given), the growth inhibition was 17.6% in assay [1]; 20.9% in assay [2]; 17.3% in assay [3]; 17.1% in assay [4]; 23.4% in assay [5]; 30.7% in assay [6].

For `C=CCOCC(O)CNCC(O)COCC=C` (stereo not given), the growth inhibition was -36.9% in assay [1]; -33.7% in assay [2]; -24.9% in assay [3]; 14.3% in assay [4]; -31.2% in assay [5]; 5.2% in assay [6].

Regarding `C=C1C2CCC(C2)C1(C)CC/C=C(/C)CO` (stereo not given) (tested in a mixture with another compound), the growth inhibition was 34.4% and 47.7% in assay [1]; 9.65% and 7.15% in assay [2]; 33.2% and 41.6% in assay [3]; 20.2% and 7.3% in assay [4]; 35.5% and 19.8% in assay [5]; 16.4% and 26.4% in assay [6].

As for `Cc1cccc(C(=O)OCC2CCCO2)c1` (stereo not given), the growth inhibition in assay [1] was -0.2%; in assay [2], 11.7%; in assay [3], 8.15%; in assay [4] it was -22.6%; in assay [5], 8.8%; in assay [6], -3.4%.

Consider `COc1ccccc1/C=C1\SC(=S)NC1=O`, for which the growth inhibition is -44.6% in assay [1]; -36.9% in assay [2]; -38.2% in assay [3]; -14.6% in assay [4]; -17.8% in assay [5]; -40.1% in assay [6].

Consider `COc1ccc(/C=C/C(=O)c2sc(Nc3ccc([N+](=O)[O-])cc3)nc2C)cc1`, for which the growth inhibition is 39.2% in assay [1]; 7.45% in assay [2]; 5.35% in assay [3]; 36.8% in assay [4]; 27.5% in assay [5]; 46.4% in assay [6].

Regarding `COc1ccc2oc3cc(Cl)ccc3c(=O)c2c1`, the growth inhibition in assay [1] is 4.8%; in assay [2], 0.85%; in assay [3], -8.85%; in assay [4], 4.35%; in assay [5], 30.4%; in assay [6], 14.2%.

As to `COc1cc(C2c3cc4c(cc3OC(N3CCOCC3)C2C)OCO4)cc(OC)c1O` (stereo not given), the growth inhibition is -17.1% in assay [1]; -25.8% in assay [2]; -23.3% in assay [3]; -12.5% in assay [4]; -8.95% in assay [5]; -8% in assay [6].

Take `COc1ccc2cc3n(c(=O)c2c1OC)CCc1cc2c(cc1-3)OCO2`: the growth inhibition in assay [1] is 11.9%; in assay [2] it was -20.7%; in assay [3], 14.2%; in assay [4] it was 25.4%; in assay [5], 2.8%; in assay [6] it was -0.45%.

For `COc1cc2c3cc1Oc1cc(ccc1O)C[C@@H]1c4c(cc(OC)c(O)c4Oc4ccc(cc4)C[C@@H]3[N+](C)(C)CC2)CC[N+]1(C)C`, the growth inhibition in assay [1] is -23.2%; in assay [2], -43.1%; in assay [3], -40.4%; in assay [4], 68.6%; in assay [5], -35.6%; in assay [6] it was 6.7%.

Turning to `COc1ccc(/C=C2\CNC/C(=C\c3ccc(OC)cc3)C2=O)cc1`, the growth inhibition is 34% in assay [1]; 1.75% in assay [2]; 55.2% in assay [3]; 37.5% in assay [4]; 15.3% in assay [5]; 34.1% in assay [6].

As for `Nc1nc(Cl)cc(NCCCCCCCCNc2cc(Cl)nc(N)n2)n1`, the growth inhibition in assay [1] was -2.3%; in assay [2], -1.65%; in assay [3], -7.35%; in assay [4], -7.8%; in assay [5], -3.95%; in assay [6] it was -3.55%.

Turning to `CC1(C)SCc2nc3ccccc3n21`, the growth inhibition in assay [1] was -9.75%; in assay [2], -34.9%; in assay [3], 12.2%; in assay [4] it was 21.9%; in assay [5], 19.1%; in assay [6], 6.3%.

Take `CN(C)N1C(=O)S/C(=C\c2ccc([N+](=O)[O-])cc2)C1=O`: the growth inhibition in assay [1] was -24.4%; in assay [2], -14.3%; in assay [3], 1.15%; in assay [4], 6.3%; in assay [5], -4.1%; in assay [6], -16.2%.

`Nc1nc(-c2cc(Br)ccc2N=NN2CCCCC2)nc2ccc(Br)cc12`: the growth inhibition in assay [1] is 82.2% (active); in assay [2] it was 37.2%; in assay [3], 79.5% (active); in assay [4], 46%; in assay [5], 22.3%; in assay [6], 70.8% (active).

Take `CC(C)(C)OC(=O)c1ccccc1C(=O)c1ccccc1`: the growth inhibition in assay [1] was -0.4%; in assay [2] it was -1.2%; in assay [3] it was -4.8%; in assay [4], 14.3%; in assay [5] it was 9.05%; in assay [6] it was -10.8%.

Regarding `CCN(CC)CCCC(C)Nc1cc(OC)c2nc(C)ccc2c1OC` (stereo not given), the growth inhibition is -2.35% in assay [1]; -0.4% in assay [2]; -14.2% in assay [3]; -5.9% in assay [4]; -3.2% in assay [5]; 14.9% in assay [6].

Consider `Cc1ccc(C)n1CCCCCCCn1c(C)ccc1C`, for which the growth inhibition in assay [1] is -24.7%; in assay [2], -3.5%; in assay [3] it was 5.15%; in assay [4] it was -22.8%; in assay [5] it was 25.1%; in assay [6] it was -9.8%.

Source of the values: PubChem BioAssay (NCI).
